# WT yeast gro inh = growth inhibition of WT yeast, mitochondrial fusion screen; inhibition, % at 10 µM; actives 2.1% (n = 190,000); mitochondrial fusion phenotypic screen, WT strain; in the data active means inhibition above about 58%; tested in S. cerevisiae
# Lmaj promast = reduces viability of Leishmania major promastigotes; resazurin fluorescence viability; inhibition, % at 10 µM; actives 9% (n = 200,000); AID 1063; in the data active means inhibition above about 50%;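 further: promastigotes grown with compound for 44 hours at 28 °C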
# KCC2 mod = KCC2 (human) Cl- transport modulation. Q9H2X9. KCC2 cells, thallium flux FluoZin-2 fluorescence. B-score of Tl+ flux slope (higher = more flux/activation; lower = inhibition) at 10 µM. actives 2.2% (n = 190,000). AID 1456;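 active means thallium flux slope and its plate-corrected score both differing from the plate sample mean at a set confidence after two filtering rounds, in either direction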;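 further: slope of fluorescence scaled to starting intensity during 10 to 20 s after thallium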
# Ins promoter up = MIN6 insulin promoter up-regulation. z-score at 5 µM. actives 0.3% (n = 190,000). AID 1625. MIN6 insulin promoter-GFP reporter, high-content imaging; active compounds read high;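 active means z-score above 3 at 5 µM with at least 500 cells counted in the well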
# ROMK primary = human ROMK K+ channel modulation, primary screen. P48048. Tet-inducible ROMK, thallium flux fluorescence; actives lie on both sides. B-score at 10 µM. actives 2% (n = 130,000). AID 1918;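 active means signal ratio slope over the read window, or its plate-corrected B-score, at least 3 SD from the plate mean, either direction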;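 further: B-score of the F/F0 ratio slope over 7 to 12 s after thallium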
# Insulin prom inh = TRM-6 insulin promoter activity inhibition | inhibition, % at 2 µM | actives 0.9% (n = 130,000) | TRM-6 cells (human fetal islet line), insulin promoter-eGFP reporter, imaging; reporter expression induced with tamoxifen;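 active means inhibition above the mean plus 3 SD, with well images judged a real hit on visual review, cut at about 60% in these data, passing the limit was not always enough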
# * hit, by the source's call; i = inactive; ? = inconclusive; . = no result given. Compounds with a hit are over-represented: about 12% of the library has one in this group of screens.
SMILES,WT yeast gro inh,Lmaj promast,KCC2 mod,Ins promoter up,ROMK primary,Insulin prom inh
COC(=O)c1cccc(C23CC4(C2)[C@H](CN(Cc2ccc(C(F)(F)F)cc2)[C@@H]4c2ccccc2)C3c2ccc(C(F)(F)F)cc2)c1 (some centres undefined),.,.,-0.15,-0.4,.,.
CCCCNC(=O)C1CCN(C/C(C)=C/c2ccccc2)CC1,10,91*,-1.2,0.05,.,3
O=S(=O)(Nc1nc2ccccc2nc1NCCN1CCOCC1)c1cccc(Cl)c1,2,3,0.12,0.24,-0.77,.
CC(Sc1nnc(-c2cccs2)n1-c1ccccc1)C(=O)NCc1ccc2c(c1)OCO2 (centres undefined),6,91*,-0.88,-0.79,0.16,-35
Cc1sc(NC(=O)CSc2nnnn2C2CCCCC2)c(C#N)c1C,75*,10,.,-0.41,.,-23
O=C(NCc1nnc(SCc2ccccc2)n1-c1ccccc1)C12CC3CC(CC(C3)C1)C2,-7,16,-1.8,-0.28,.,.
O=C(NCCOc1cccc2cccnc12)c1cccs1,-10,-1,-0.89,0.22,-0.44,.
CCc1ccc(S(=O)(=O)NCc2csc(-c3ccccc3)n2)s1,23,0,-4.9*,0.38,.,7
Cc1ccc(C)c(S(=O)(=O)Nc2cc(SCC(=O)O)c(O)c3ccccc23)c1,58,100*,-0.039,-1.3,0.12,56
CC(=O)n1cc([C@H]2C=C(C(=O)N3CCN(Cc4ccc5c(c4)OCO5)CC3)O[C@@H](OCc3ccc(CO)cc3)C2)c2ccccc21,4,76*,0.37,0.52,.,.
COc1ccc2ccc3c(c2c1)N=C[C@]1(O3)N(C)c2ccccc2C1(C)C,75*,16,0.038,-0.64,.,13
O=[N+]([O-])c1ccc(Cl)cc1NCCCN1CCOCC1,7,59*,0.98,.,1.5,11
CCOC(=O)CSc1nnc(CSc2nc(N)c3c(C)c(C)sc3n2)n1-c1ccccc1,-1,-6,-0.78,-0.23,-0.39,12
C=CCSc1nnc(NC(=O)c2cccc(S(=O)(=O)N(C)c3ccccc3)c2)s1,-1,63*,-0.65,0.09,.,-28
COCCNc1nc(-c2cc(-c3ccccc3)on2)cc(C(C)C)n1,.,.,0.056,0.53,.,.
Cc1ccc(C(c2nnnn2C(C)(C)C)N(Cc2ccco2)Cc2cccs2)cc1 (centres undefined),14,19,-0.3,-2.6,.,.
Clc1ccc(/C=N/NC(=Nc2ccccc2)c2ccccn2)c(Cl)c1,74*,16,.,-0.17,.,-37
COc1ccccc1CCNC(=O)Nc1cccc([N+](=O)[O-])c1,13,14,-0.22,-0.47,-1.1,.
CCN(CC)S(=O)(=O)c1ccc(N2CCOCC2)c(NC(=O)C(=O)c2c(-c3ccccc3)cc3ccccn23)c1,4,24,-2.3,-1.6,.,-343
COc1ccc(OCC(O)CN2CCN(c3ncccn3)CC2)cc1 (centres undefined),-8,-8,-2.2,0.33,.,7
CCOC(=O)Cn1nc(C)n(-c2ccc(Br)cc2)c1=O,-18,-1,-0.084,0.52,1.3,.
O=C(Nc1ccccc1)c1ccc(S(=O)(=O)N2CCCCC2)cc1,0,2,1.2,-0.16,.,.
COc1cc2c(cc1OC)C(C1C(=O)CC(C)(C)CC1=O)N(C(=O)CCl)CC2 (centres undefined),-15,26,0.94,-0.15,0.75,-30
CNC(=O)CS(=O)(=O)CC(=O)Nc1cc(OCCOC)c(Cl)cc1Cl,-5,-2,-1,-0.54,.,.
CCOC(=O)c1cn(-c2c(Cl)cccc2Cl)c2cc(Cl)c([N+](=O)[O-])cc2c1=O,25,35,-2,-0.66,-1.5,21
SMILES,WT yeast gro inh,Lmaj promast,KCC2 mod,Ins promoter up,ROMK primary,Insulin prom inh
Cc1cccc(-c2nc3ccccc3c(=O)n2NC(=O)/C=C/c2ccc([N+](=O)[O-])cc2)c1,10,52*,0.68,0.6,-1.1,-67
Cc1ccc(C)c(N2CCN(c3nnnn3-c3ccccc3)CC2)c1,49,63*,-0.046,-0.27,-2.1,-76
CCOc1ccc(S(=O)(=O)N/N=C(\C)Cc2ccc(OC)cc2)cc1,-3,3,-0.22,0.01,0.39,.
Cc1cc(C)cc(OCC(=O)OCC(=O)c2ccc3c(c2)NC(=O)CO3)c1,70*,-6,0.18,.,1.4,.
CCOC(=O)c1ccc(NC(=O)c2cc(OC)c(OC)c(OC)c2Br)cc1,31,74*,-1.1,0.05,.,-11
Cc1ccc2c3c([nH]c2c1)C(=O)CC(C)(C)S3,-14,-5,0.44,-0.26,0.95,.
CS(=O)(=O)c1ccc(C(=O)OCc2nnc(-c3ccccc3)o2)cc1[N+](=O)[O-],15,1,-3,0.26,0.7,-8
O=C(Nc1ccc(Cc2ccc(NC(=O)C3CC3)c(O)c2)cc1O)C1CC1,-16,52*,0.069,-0.84,0.3,25
Cc1ccc(Nc2nc(N3CCN(C)CC3)nc(N)c2[N+](=O)[O-])cc1C,83*,97*,-0.72,0.59,.,-27
NS(=O)(=O)c1ccc(CNC(=O)C2(c3ccc(Cl)cc3)CC2)cc1,-4,85*,-0.76,0.81,0.34,.
Cc1ccccc1OCc1nc2ccccc2c(=O)n1/N=C/c1cn[nH]c1-c1ccccc1,57,100*,-1,-1.2,-0.02,-64
Cc1ccc(Nc2nc(-c3cccs3)cs2)nc1,69*,35,2,-1.4,-1,18
CCCCC(=O)c1c(C)cc(C)[nH]c1=O,18,-1,.,.,0.22,.
CC[n+]1c(/C=C2\C=C(C)CC(C)C2)sc2ccccc21 (centres undefined),19,100*,0.15,?,0.17,.
COc1ccccc1CNC(=O)N[C@@H](Cc1ccccc1)C(=O)O,-12,-6,0.061,-0.48,.,-76
CC(C)N(Cc1ccccc1)C(=S)NC1CCCCC1,64*,19,-0.8,-0.82,0.13,.
CN(C)CCCN(C(=O)CCOc1ccccc1)c1nc2c(F)cccc2s1,11,50*,-0.073,-0.02,-0.27,.
CSCC[C@@H](Nc1nc(-c2ccccc2)nc2c1oc1ccccc12)C(=O)O,10,-11,-2.2,-0.37,.,-17
CCOC(=O)C1=C(CSCC(=O)OC)NC(=O)NC1c1cc(C)ccc1C (centres undefined),-12,2,-0.13,-0.59,-0.24,-44
Cc1ccc(S(=O)(=O)N(C)C)cc1NC(=O)C1CCC1,.,.,-0.48,-0.11,.,.
CC(C)Cc1cc(CN2CCC(CO)(Cc3cccc(C(F)(F)F)c3)CC2)[nH]n1,-1,85*,-0.054,-0.16,0.57,19
COC(=O)CCC(=O)NC(=S)Nc1ccc(S(=O)(=O)N2CCCC2)cc1,-6,-3,-0.1,.,0.023,-23
Cc1[nH]c2ccccc2c1/C=N/Nc1nc2ccccc2[nH]1,.,.,-0.12,1.6,-0.68,.
CCN(C(=O)c1cn(C)c(=O)c2cc(OC)c(OC)cc12)c1ccccc1C,4,4,0.6,0.06,.,81*
Cc1ccc(C)c(N2CCN(CCCNC(=O)Cn3cccc3C(=O)c3ccccc3C)CC2)c1,80*,93*,1.1,-0.45,.,-93
Cc1cc(C(=O)COC(=O)c2nccnc2N)c(C)n1C,9,-9,1.1,0,-0.13,-33

# Source: PubChem BioAssay (several laboratories)
